Bioassay records from PubChem.
This is a sample that favours compounds with a hit; in the whole collection about 3.5% have one here.
MITF inh: blocks human microphthalmia-associated transcription factor; actives 0.91% (n = 650,000); O75030; AlphaScreen MITF homodimerization, bead proximity signal; inhibition, % at 2.6 µM; in the data active = inhibition above about 50%
Target sequence (O75030 whole entry, looked up): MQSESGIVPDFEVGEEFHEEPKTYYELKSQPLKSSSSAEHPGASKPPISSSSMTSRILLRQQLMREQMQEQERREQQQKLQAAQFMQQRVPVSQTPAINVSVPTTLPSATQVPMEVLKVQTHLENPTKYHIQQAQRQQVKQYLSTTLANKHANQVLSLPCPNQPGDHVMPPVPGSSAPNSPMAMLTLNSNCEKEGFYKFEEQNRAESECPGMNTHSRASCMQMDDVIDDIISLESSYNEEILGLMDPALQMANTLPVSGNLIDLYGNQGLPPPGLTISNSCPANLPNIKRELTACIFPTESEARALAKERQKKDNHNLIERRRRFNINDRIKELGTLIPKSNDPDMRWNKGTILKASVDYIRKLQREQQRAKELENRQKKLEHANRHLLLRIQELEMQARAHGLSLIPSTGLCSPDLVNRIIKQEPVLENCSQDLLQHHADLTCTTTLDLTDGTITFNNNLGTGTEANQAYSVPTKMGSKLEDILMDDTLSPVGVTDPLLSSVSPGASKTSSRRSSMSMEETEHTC
GPR151 ag: human GPR151 activation | activation, % at 11.2 µM | actives 1% (n = 650,000) | PathHunter beta-arrestin GPR151 cells, luminescence | Q8TDV0; in the data active = activation above about 4.9%
FBW7 act: human FBW7 E3 ligase activation, primary screen | Q969H0 | AlphaScreen FBW7–phospho-cyclin E peptide binding, activator screen | normalized activity (activation), % at 26.1 µM | actives 0.13% (n = 650,000) | AID 1259310; in the data active = normalized activity above about 1.9%;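 note: purified mutant Fbw7 with reduced substrate affinity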
TEAD-YAP block: TEAD-YAP interaction inhibition; HEK-TIYL cells, TEAD-Gal4/YAP UAS-luciferase luminescence; inhibition, % at 9.12 µM; actives 1.4% (n = 640,000); AID 1259422; in the data active = inhibition above about 32%
A number is an active result; 0 = inactive.

SMILES	MITF inh	GPR151 ag	FBW7 act	TEAD-YAP block
Cc1c(C)n2c3c(=O)n(CC(N)=O)c(=O)n(C)c3nc2n1Cc1ccco1	0	0	0	0
CC(=O)N1CCc2c(sc(NC(=O)/C=C/c3ccccc3Cl)c2C#N)C1	0	0	0	49.5
Cc1cc(C)nc(SCc2ccccc2Cl)n1	0	0	2.2	0
Nc1cc(-c2ccccc2)nn1Cc1cccc(Cl)c1	0	0	0	0
COc1ccc(-c2nc(NCCCN3CCCC3=O)c3ncn(-c4ccccc4)c3n2)cn1	0	0	0	55
COc1ccc(CCNc2nc(-c3ccccc3)cs2)cc1OC	0	0	0	0
CCOC(=O)c1c(NC(=O)C(Cl)(Cl)Cl)sc(C(=O)OC)c1C	0	0	0	0
OCc1ccccc1-c1cnn2c(NCc3cccs3)ccnc12	0	0	0	63
Nc1ccccc1C12CC3CC(CC(C3)C1)C2	0	0	0	0
COc1ccccc1NC(=O)N1CCCC1C(=O)NCc1ccccc1F (configuration not stated)	0	0	0	0
CCCNC(=O)c1ccc2nc(N3CCN(Cc4ccc5c(c4)OCO5)CC3)sc2c1	0	0	0	0
N#CC1=C(N)Oc2n[nH]c(-c3ccc(Cl)c(Cl)c3)c2C1c1cc2c(cc1Br)OCO2 (configuration not stated)	0	0	0	0
CC(NC(=O)C(=O)NCCN1CCNCC1)c1ccccc1 (configuration not stated)	0	0	0	0
Cc1cccc(NC(=O)/C=C/C(=O)O)c1	0	0	0	0
Cc1csc(SCC(=O)c2cc(C)n(Cc3cccs3)c2C)n1	0	0	0	59
O=C(NCc1ccccc1)c1cn[nH]c1C(F)(F)F	0	0	0	0
Cc1cc(S(=O)(=O)O)ccc1N1N=C(C(=O)O)CC1=O	71	0	0	0
CCn1c(=N)c(C(=O)NC)cc2c(=O)n3cccc(C)c3nc21	0	0	0	32
COc1cc(NC(=O)c2cccc(-n3cc(N(C)c4nnnn4-c4ccccc4)cn3)c2)ccc1N1CCOCC1	0	0	0	38
COc1ccc(Cc2cnc(NC(=O)COc3ccccc3Cl)s2)cc1	0	0	0	58.0
Cc1ccc(NC(=O)c2n[nH]c3ccccc23)cc1Cl	0	0	0	0
O=C(NCc1nc(-c2ccc(Cl)cc2)no1)C12CC3CC(CC(C3)C1)C2	0	0	0	0
O=C(NC1CCCCC1)NC1(C(=O)NCCCN2CCOCC2)CCCCC1	0	0	1.9	0
CCc1c(C)sc2ncn(C3CCN(C(=O)C4CCCC(OC)C4)CC3)c(=O)c12 (configuration not stated)	0	0	0	41.8
NC(=O)c1ccsc1NC(=O)c1ccc2c(c1)OCCO2	0	0	0	0
SMILES	MITF inh	GPR151 ag	FBW7 act	TEAD-YAP block
COc1ccc(-c2ccc(/C=C/C(=O)c3ccco3)o2)cc1	63.1	0	0	0
CCC(/C=N/NC(=S)Nc1ccc(S(=O)(=O)N2CCOCC2)cc1)CC	0	0	0	0
CC(C)C(C(=O)O)N1C(=O)/C(=C/C=C/c2ccco2)SC1=S (configuration not stated)	64	0	0	0
OC(c1cn2cc(-c3ccccc3)nc2s1)(C(F)(F)F)C(F)(F)F	0	0	0	55
Cc1ccc(-c2ccc(OCCN3CCOCC3)nc2)cc1	0	0	0	0
CCn1c(C2COc3ccccc3O2)nc2ccc(-c3ccncc3)cc21 (configuration not stated)	0	0	0	0
O=C(c1cc(COc2cccc3cnccc23)on1)N1CCN(C(=O)c2cccs2)CC1	0	0	0	42.8
CC(=O)c1cccc(Nc2c(-c3ccc(C)cc3)c(=O)c2=O)c1	0	0	0	0
Cc1ccc(OCC(=O)Nc2cccc(NC(=O)c3cccs3)c2)cc1	0	0	0	0
Cn1nc2c(c1NC(=O)C1CCCN(S(=O)(=O)c3ccc(Cl)s3)C1)CCC2 (configuration not stated)	0	0	0	33
CC1=Nc2cc(C(=O)NCCN(C)C)ccc2Sc2ccc(Br)cc21	0	0	0	60.0
COc1cc(CN2CCN(C(=O)c3ccccc3)CC2)cc(OC)c1O	0	0	0	0
c1ccc2[nH]c(CNc3nc(N4CCN(Cc5ccc6c(c5)OCO6)CC4)nc4c3ncn4-c3ccsc3)nc2c1	0	0	0	85
O=C(Cn1cnc([N+](=O)[O-])c1[N+](=O)[O-])Nc1cc(Oc2ccccc2)cc([N+](=O)[O-])c1	0	0	0	42
CCC1=C[C@H]2CN(C1)Cc1c([nH]c3ccccc13)[C@@](C(=O)OC)(c1cc3c(cc1OC)N(C)[C@H]1[C@@](O)(C(=O)OC)[C@H](OC(C)=O)[C@]4(CC)C=CCN5CC[C@]31[C@@H]54)C2	0	0	0	56
